# GLA spleen mod = inhibitors or activators of human alpha-galactosidase in spleen homogenate. P06280. human spleen homogenate, 4MU-alpha-Gal fluorescence, 40 min. Potency, µM (titrated, usually from 80 µM), hits mostly inhibitors. 240,000 compounds, 0.008% hits. AID 2107
#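 qHTS titration in buffer at pH 5.0. Alpha-galactosidase activity in spleen homogenate was measured via 4-methylumbelliferone release from 1 mM fluorogenic substrate after 40 min at 37C and a pH 10 stop. AC50 came from Hill fits of control-normalized data.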
# ALDH1A1 inh = inhibitors of human aldehyde dehydrogenase 1A1 | P00352 | Purified ALDH1A1, NADH fluorescence, propionaldehyde substrate | Potency, µM (top dose mostly 75.3 µM), hits mostly inhibitors | 220,000 compounds, 7.3% hits | AID 1030; active = well fitted inhibition curve with a large enough effect, not every such curve was filed as active; inconclusive = small, poorly fitted or top-dose-only effect, or another doubt; inactive = no such curve, though single readings can be large or run the other way
# Target sequence (P00352 whole entry, looked up): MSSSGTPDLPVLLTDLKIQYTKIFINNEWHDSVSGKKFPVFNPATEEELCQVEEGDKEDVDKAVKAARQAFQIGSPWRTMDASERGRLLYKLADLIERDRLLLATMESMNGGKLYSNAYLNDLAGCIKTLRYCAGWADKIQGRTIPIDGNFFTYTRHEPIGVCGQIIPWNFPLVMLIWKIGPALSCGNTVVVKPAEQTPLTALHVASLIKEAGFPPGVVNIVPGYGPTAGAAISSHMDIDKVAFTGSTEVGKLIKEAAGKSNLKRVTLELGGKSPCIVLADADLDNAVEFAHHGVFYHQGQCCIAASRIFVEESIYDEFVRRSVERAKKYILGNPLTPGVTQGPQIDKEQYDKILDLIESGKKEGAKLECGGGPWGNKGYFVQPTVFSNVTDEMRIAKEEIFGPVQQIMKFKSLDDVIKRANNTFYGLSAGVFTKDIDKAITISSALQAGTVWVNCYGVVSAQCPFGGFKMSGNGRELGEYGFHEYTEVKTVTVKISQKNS
# 12-hLO inh = inhibitors of human 12-lipoxygenase (ALOX12); P18054; purified 12-hLO, xylenol orange hydroperoxide absorbance; Potency, µM (titrated, usually from 57.1 µM), most hits filed as inhibitors; 150,000 compounds, 0.12% hits; AID 1452; also: nearly all actives have a fitted effect of over 55% in size
#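 Xylenol orange chromogenic assay: hydroperoxide from 12hLO oxidises Fe(II), giving red-shifted Fe(III)-XO absorbance. Conditions: 150 nM enzyme, 40 uM arachidonic acid, 25 mM Hepes pH 7.0, 0.01% Triton X-100, 30 min, room temperature.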
# HPGD block = HPGD (human) dehydrogenase inhibition; P15428; purified HPGD, NADH fluorescence kinetic, PGE2 substrate; Potency, µM, actives largely listed as inhibitors; 150,000 compounds, 4.3% hits; AID 894; active = well fitted inhibition curve with a large enough effect, not every such curve was filed as active; inconclusive = small, poorly fitted or top-dose-only effect, or another doubt; inactive = no such curve, though single readings can be large or run the other way
#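 NADH formation kinetics: reaction with 30 uM PGE2 and 1 mM NAD+ (final), 20 nM enzyme, Tris-HCl pH 8 with Tween 20, after 15 min compound preincubation at room temperature. Fluorescence change, last versus first of five reads.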
# PNC assembly inh = inhibitors of perinucleolar compartment assembly | PC3M PTB-GFP, PNC prevalence imaging, 16 h; stronger effect = lower value | 140,000 compounds, 3.1% hits | activity change (PNC), negative = inhibition, % at 10 µM;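 active = readout at or below -70, meaning at least 70% loss of cells showing the perinucleolar compartment, a nuclear body marking cancer cells; inconclusive = readout between -30 and a set limit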
#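 PC3M cells stably expressing PTB-GFP, 750–1000 cells/well, treated 16 h at 37 °C with compound (23 nl of library stock), in duplicate. After paraformaldehyde fixation and Hoechst stain, imaged at 20x; PNC prevalence scored by image analysis.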
# GLA inh pH 4.5 = inhibitors of human alpha-galactosidase A at pH 4.5 | 230,000 tested, under 10 active | purified enzyme, 4-MU-alpha-Gal fluorescence, pH 4.5 | activity change, negative = inhibition, % at 105 µM | P06280
# Hits are given with their value; . = inactive; ? = inconclusive; / = no result shown; [ ] = remark or other dose. A selection: hits, their analogues and other compounds. The true share with any hit is near 10%. Unless noted, calls follow the shape of the dose curve; as a rule, active = well fitted curve in the direction sought with a large enough effect; inconclusive = small, poorly fitted or top-dose-only effect, or another doubt; inactive = no such curve, though single readings can be large; an effect the other way counts as inactive or inconclusive.
SMILES,GLA spleen mod,ALDH1A1 inh,12-hLO inh,HPGD block,PNC assembly inh,GLA inh pH 4.5
O=S(=O)(N/N=C/c1cccnc1)c1ccc(Cl)c(Cl)c1,.,/,/,/,/,.
Cc1ccccc1NC(=S)NCCc1ccccc1,.,?,?,25.1µM,?,.
C=CCN1C(=O)C(O)(CC(=O)c2ccco2)c2cc(Br)ccc21 (stereo not drawn),.,7.94µM,/,/,/,.
O=C(Cc1ccccc1)c1nc2ccccc2s1,.,.,.,22µM,.,.
O=C(CN1CCN(c2ccccn2)CC1)N1c2ccccc2Sc2ccc(C(F)(F)F)cc21,.,7.94µM,?,.,-113.7,.
CCCC(=O)Nc1ccc(C(=O)N2CCCC2)cc1,.,.,.,14µM,?,.
O=C(CCn1nnc2ccccc21)Nc1nnc(Cc2ccccc2)s1,.,?,.,32µM,.,.
Cc1ccc(-n2c(SCC(=O)Nc3ccc4c(c3)OCO4)nnc2-c2cccs2)cc1,.,.,.,.,.,.
C/C=C\C1=C(CO)C(=O)[C@@H]2OC2C1=O (stereo partly drawn),.[17.5 µM],0.71µM,/,/,/,/
Cc1ccc(S(=O)(=O)N(C(=O)c2ccco2)c2cc3sc(=O)oc3c3ccccc23)cc1,.,32µM,?,?,.,.
Cc1cc(C)n2nc(SCc3nnc(SCc4ccccc4C)s3)nc2n1,.,.,.,25µM,?,.
Oc1ccc2ccccc2c1C=NCc1ccccc1,.,/,/,/,/,.
O=C(CN1CC(=O)Oc2ccccc21)NCc1ccco1,.,?,.,.,.,.
CCN(CC)c1ccc2cc(-c3nc4ccccc4n3C)c(=O)oc2c1,.,?,.,.,?,.
O=C(O)CSc1cc(-c2ccccc2)nc2ccccc12,/,.[13.5 µM],.[11.4 µM],.,/,/
CCOCCOCC,.,.,.,.,/,/
COc1ccc(C)cc1S(=O)(=O)Nc1ccc2c(c1)OCO2,.,.,/,/,/,.
Cn1c(-c2sc3cc(C(F)(F)F)cnc3c2-c2ccccn2)n[nH]c1=S,.,35µM,/,/,/,.
Cc1nn(-c2ccccc2)c(Cl)c1/C=C1/C(=N)N2N=C(C(C)C)SC2=NC1=O,.,?,.,22µM,?,.
COc1cc(OC)cc(C(=O)NC2CCN(CC(=O)Nc3cccc4ccccc34)CC2)c1,.,.,.,.,.,.
CC1(C)Cc2[nH]c(=S)c(C#N)cc2CO1,.,2.2µM,?,25µM,?,.
Cc1ccc(S(=O)(=O)Nc2cc(C(=O)N3CCOCC3)ccc2N2CCCCC2)cc1,.,?,.,.,.,.
Cc1ccc(C(=O)c2coc3c2C(=O)C(=O)c2ccccc2-3)cc1,.,20µM,.,?,.,.
CC(=O)Nc1nc(-c2ccccc2)c(-c2ccccc2)o1,.,?,.,.,.,.
Cc1csc2ncnc(N3CCN(C(=S)Nc4ccc(F)cc4F)CC3)c12,.,/,/,/,/,.
SMILES,GLA spleen mod,ALDH1A1 inh,12-hLO inh,HPGD block,PNC assembly inh,GLA inh pH 4.5
N/N=C1/c2ccccc2N[C@H]1OC(=O)Nc1cccc(Cl)c1,/,.[13.5 µM],.[11.4 µM],.,/,/
COc1ccccc1OCCC(=O)OCC(=O)c1[nH]c(C)c(C(C)=O)c1C,.,25µM,/,/,/,.
O=C(CN1CCN(C(c2ccccc2)c2ccccc2)CC1)N1CCN(c2ccccc2)CC1,.,/,/,/,/,.
Cc1ccc(NC(=O)COC(=O)C(NS(=O)(=O)c2ccc(Cl)cc2)C(C)O)cc1C (stereo not drawn),.,1.3µM,.,.,?,.
O=C(c1cccc(Br)c1)N1CCN(C(=O)c2cccc(Br)c2)CC1,.,16µM,.,.,.,.
CC1CCN(S(=O)(=O)c2ccc(C(=O)NCc3ccc4c(c3)OCO4)cc2)CC1,.,.,.,.,?,.
Cc1cccc(CN2CCN(C(=O)CCl)CC2)c1,.,0.316µM,.,/,.,.

# Compound activity from PubChem BioAssay.
